# Records with an inconclusive call do not appear. The list shows a part of the results. Calls of active or inactive are those of the source. Unless noted, the call rests on the fitted dose curve; in most records, active means well fitted curve in the direction sought with a large enough effect; inconclusive means small, poorly fitted or top-dose-only effect, or another doubt; inactive means no such curve, though single readings can be large; an effect the other way counts as inactive or inconclusive.
# What was measured:
# [1] = qHTS profiling for inhibitors of Plasmodium falciparum (3D7) proliferation (AID 743322);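 further: infected erythrocytes exposed to compound for 72 h before lysis; 100% = DMSO vehicle wells and 0% = 0.29 µM artemisinin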; conditions: P. falciparum 3D7 proliferation; at 28.7 µM (top of the series)
# Method in brief: (§1)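 Parasite DNA was quantified by SYBR Green I fluorescence (ex 485, em 535 nm) after overnight lysis in saponin/Triton buffer at room temperature. Cultures at 0.3% parasitemia and 2.5% hematocrit were first exposed to compound for 72 h at 37 C; signals were normalised to artemisinin (0.29 uM) and vehicle wells.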
# [2] = qHTS profiling for inhibitors of Plasmodium falciparum (DD2) proliferation (AID 743323; call rule not given here); conditions: lower = more inhibition; at 28.7 µM (top of the series)
# Method in brief: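 1536-well qHTS; infected RBCs 0.3% parasitemia/2.5% Hct final; cpd 72 h 37 C 5% CO2; lysis buffer + SYBR Green I, o/n RT dark; FI 485/535; norm. to 0.29 uM artemisinin and DMSO, plate-stack corrected.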
# [3] = qHTS profiling for inhibitors of Plasmodium falciparum (HB3) proliferation (AID 743324); conditions: Plasmodium falciparum HB3 blood-stage proliferation; at 28.7 µM (top of the series);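 further: 100% = DMSO vehicle wells and 0% = artemisinin-treated control wells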
# Method in brief: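 SYBR Green fluorescence (485 ex/535 em) of lysed cultures, incubated overnight at room temperature in the dark, quantifies parasite DNA. Infected erythrocytes at 0.3% parasitemia and 2.5% hematocrit were exposed 72 h; values normalized to DMSO and 0.29 uM artemisinin controls.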
# [4] = molecular target: Calcium and integrin-binding protein 1 (Homo sapiens) (UniProt Q99828); experiment: Primary qHTS for Identification of Calcium Integrin Binding Protein 1 (CIB1) Competitor (AID 1508620);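 further: GST tagged CIB1 binding a fluorescein labelled alphaIIb integrin peptide tracer; top concentration of the series differs between compounds; on the % scale 0 is the no-effect control and ±100 the full control effect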
# Method in brief: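 Fluorescence polarization competition: GST-tagged CIB1 (1 uM final) preincubated with compound 15 min at room temperature, then FITC-labelled alphaIIb peptide (100 nM final) added. After 15 min at room temperature, polarization read at Ex 480/Em 540.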
# [5] = molecular target: Lysosomal acid glucosylceramidase (Homo sapiens) (UniProt P04062); experiment: Glucocerebrosidase-p2 (AID 348; in the data active means potency below about 10 µM; further: potency means the concentration at half of the fitted maximal effect); conditions: purified GBA, blue fluorogenic substrate, 40 min
# Method in brief: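 Normal human glucocerebrosidase (0.2 nM) with blue fluorogenic substrate (80 uM final) in citrate/phosphate pH 5.9 with 10mM sodium taurocholate, 0.01% tween-20; 40 min RT, NaOH/glycine stop; fluorescence Ex 365/Em 440; AC50 from a titration from 0.6 nM upwards.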
# [6] = AP1 Signaling Pathway (AID 357; active means well fitted curve in either direction with a large enough effect, not every such curve was filed as active;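 further: ME-180 reporter cells stimulated with EGF at its EC50 level; on the % scale 0 is the no-effect control and ±100 the full control effect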); conditions: ME-180 AP-1-bla reporter, EGF-induced, beta-lactamase ratio, 5 h; at 7.69 µM (top of the series) unless noted
# Method in brief: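 AP-1-bla ME-180 cells, Opti-MEM + 0.5% dialyzed FBS, plated overnight 37 °C. Cpd titration + EC50 EGF, 5 h 37 °C. CCF4 2.5 h RT; ex 405, em 460/530 ratio → %activity, AC50.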
# [7] = molecular target: Cytochrome P450 1A2 (Homo sapiens) (UniProt P05177); experiment: p450-cyp1a2 (AID 410; calls by dose curve; further: potency means the concentration at half of the fitted maximal effect)
# Method in brief: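 O-Demethylation of luciferin 6' methyl ether by human CYP1A2 is monitored as luciferase luminescence. Substrate sits at Km (100uM); enzyme is 20nM. Values are scaled to 57 uM furafylline as maximal inhibition.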
# [8] = NFAT Signaling Pathway (AID 444; active means well fitted curve in either direction with a large enough effect, not every such curve was filed as active;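 further: carbachol stimulus at about its EC50 of 1 µM final; on the % scale 0 is the no-effect control and ±100 the full control effect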); conditions: Jurkat NFAT-bla M1, carbachol, beta-lactamase ratio, 5 h; at 7.69 µM (top of the series) unless noted
# Method in brief: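 Jurkat cells with NFAT-driven β-lactamase reporter and co-expressed M1 receptor, stimulated with carbachol (final 1 uM, ~EC50), compound titration, 5 h at 37 °C. CCF4 loaded 1 h at RT; 460/530 nm ratio gave %activity and AC50.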
# [9] = Stat Signaling Pathway (AID 446; active means well fitted curve in either direction with a large enough effect, not every such curve was filed as active;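 further: ME-180 cervical cancer cells given 40 pM IL-6 alongside compound; SIE-controlled beta-lactamase reporter measured as 460/530 nm FRET emission ratio; on the % scale 0 is the no-effect control and ±100 the full control effect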); conditions: ME-180 (cervical carcinoma) SIE beta-lactamase reporter, IL-6 stimulated, 5 h; at 7.69 µM (top of the series) unless noted
# Method in brief: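 Emission at 460 and 530 nm (excitation 405 nm) reports SIE-controlled beta-lactamase in ME-180 cells. Cells received compound with 40 pM IL-6 for 5 hrs at 37 C; data scaled between 300 pM IL-6 and 125 nM JAK-inhibitor controls.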
# [10] = molecular target: Glucocorticoid receptor (Homo sapiens) (UniProt P04150); experiment: GR-GFP Redistribution (AID 450;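 active means compounds whose dose series gives a full or clear partial fitted curve of increased nuclear translocation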; further: potency means the concentration at half of the fitted maximal effect); conditions: U2OS GR-GFP nuclear translocation, laser cytometry, 2 h
# [11] = molecular target: Glucocorticoid receptor (Homo sapiens) (UniProt P04150); experiment: GR-EFC Redistribution (AID 451; calls by dose curve; further: potency means the concentration at half of the fitted maximal effect); conditions: CHO-K1 GR-EFC translocation, beta-gal luminescence, 2 h
# Method in brief: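 CHO-K1 cells expressing nuclear EA and GR-ED fragments of b-gal; compounds titrated up to 46 uM final, 2 h at 37 C. GR nuclear translocation read as complemented b-gal luminescence after 1 h RT detection.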
# [12] = molecular target: Mitogen-activated protein kinase 10 (Mus musculus) (UniProt Q61831); experiment: JNK3 AlphaScreen Assay (AID 530; active means well fitted curve in either direction with a large enough effect, not every such curve was filed as active)
# Method in brief: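 Activity was read by AlphaScreen after JNK3-containing HepG2 lysate (cytokine pre-activated) phosphorylated biotinylated GST-cJun with 10 uM ATP at room temperature. Phospho-Ser73 cJun antibody with Protein-A acceptor beads provided detection.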
# [13] = molecular target: 3',5'-cyclic-AMP phosphodiesterase 4B (Homo sapiens) (UniProt Q07343); experiment: qHTS Assay for Inhibitors of PDE-IV (AID 607; active means well fitted activation curve with a large enough effect in the main read-out, with a control signal flat, not every such curve was filed as active; further: % of control where 0% means no effect)
# Method in brief: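 The readout is membrane depolarisation from a cAMP-sensing CNG channel, detected with a potential dye at ex 535/em 590. Cells were HEK293-derived (endogenous PDE-IV) at 1000 cells/well, titrated up to 22.9 uM final.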
# [14] = molecular target: Cytochrome P450 3A4 (Homo sapiens) (UniProt P08684); experiment: qHTS Assay for Inhibitors and Substrates of Cytochrome P450 3A4 (AID 884); further: on the % scale 0 is the no-effect control and ±100 the full control effect; nearly all actives have a fitted effect of over 50% in size
# Method in brief: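 Luminescent readout of luciferin produced by CYP3A4 (20 nM) dealkylation of Luciferin-PPXE, 25 uM (its KM). NADPH-driven reaction ran 60 min at RT after 10 min compound preincubation; data scaled to 57 uM ketoconazole as 100% inhibition.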
# [15] = qHTS Assay for Lipid Storage Modulators (AID 1519; calls by dose curve); conditions: Drosophila S3 cells, BODIPY lipid droplet/cell ratio, laser cytometry, cells loaded with oleic acid
# Method in brief: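 Cells seeded at 5,000 per well were treated with compounds over a concentration series and loaded with oleic acid (400 uM, as added). Lipid droplet fluorescence (488 nm excitation, 500-530 nm channel) was read by laser-scanning cytometry and normalized to 20 uM Triacsin C.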
# [16] = molecular target: Dual specificity protein kinase CLK4 (Homo sapiens) (UniProt Q9HAZ1); experiment: qHTS Assay for Inhibitors of CDC-like Kinase 4 (Kinase-Glo Assay) (AID 1770); further: on the % scale 0 is the no-effect control and ±100 the full control effect; nearly all actives have a fitted effect of over 65% in size
# Method in brief: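 Clk4 25 nM, RS peptide 100 uM, ATP 1 uM, pH 7.5 Tris, 10 mM MgCl2, 2.5 mM DTT; 4.5 h RT; ATP depletion read by Kinase-Glo luminescence.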
# [17] = molecular target: Dual specificity protein kinase CLK4 (Homo sapiens) (UniProt Q9HAZ1); experiment: qHTS Assay for Inhibitors of CDC-like Kinase 4 (ADP-Glo Assay) (AID 1771); further: on the % scale 0 is the no-effect control and ±100 the full control effect; nearly all actives have a fitted effect of over 70% in size
# Method in brief: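 Compounds are pin-transferred onto substrate mix (100 uM RS peptide, 1 uM ATP), then 25 nM Clk4 is added. After 1 hr at room temperature, ADP-Glo reagent runs 45 min, detection reagent 30 min, then luminescence is read.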
# [18] = molecular target: Dual specificity protein kinase CLK4 (Homo sapiens) (UniProt Q9HAZ1); experiment: qHTS Assay for Inhibitors of CDC-like Kinase 4 (ADP-FP Assay) (AID 1795);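 further: recombinant human CLK4 phosphorylating RS repeat peptide at 1 µM ATP; on the % scale 0 is the no-effect control and ±100 the full control effect; nearly all actives have a fitted effect of over 60% in size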
# Method in brief: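 Kinase activity was followed as ADP output, converted from fluorescence polarization with a calibration curve. Reactions ran one hour at low ATP (1 uM) with RS peptide substrate.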
# [19] = molecular target: Ubiquitin carboxyl-terminal hydrolase 1 (Homo sapiens) (UniProt O94782); experiment: Inhibitors of USP1/UAF1: Pilot qHTS (AID 504865);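 further: rhodamine fluorescence freed from ubiquitin-rhodamine substrate followed over time; top concentration of the series differs between compounds; on the % scale 0 is the no-effect control and ±100 the full control effect; nearly all actives have a fitted effect of over 35% in size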
# Method in brief: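 Enzyme-free wells gave the negative control, while test wells held 1nM USP1/UAF1 preincubated with compound for 15 min at room temperature. Ub-Rho at 150nM final started the reaction, and fluorescence at 480/540 nm was recorded kinetically.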
# [20] = Counterscreen qHTS for small molecule stabilizers of the endoplasmic reticulum resident proteome: GLuc-NoTag assay (AID 1508627);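 further: 0% = thapsigargin alone and -100% = DMSO vehicle control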
# Method in brief: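 Counterscreen line: SH-SY5Y-GLuc-NoTag. Seed, 5 h; compound, 19 h; thapsigargin 100 nM, 4 h; 37C/5% CO2. Readout: secreted GLuc luminescence, coelenterazine 0.07x final, no lysis.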
# [21] = Confirmatory qHTS for small molecule stabilizers of the endoplasmic reticulum resident proteome: Secreted ER Calcium Modulated Protein (SERCaMP) assay (AID 1508628); further: nearly all actives have a fitted effect of over 40% in size; further: potency means the concentration at half of the fitted maximal effect
# Method in brief: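 Reporter secretion upon ER calcium depletion (100 nM thapsigargin, 4 h, 37C) is measured as medium luminescence with coelenterazine, after 16 h compound pretreatment of SH-SY5Y-GLuc-SERCaMP cells; primary at three concentrations up to 38.3 uM, follow-up at 11 (up to 76.6 uM).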
# [22] = Cell Viability qHTS for small molecule stabilizers of the endoplasmic reticulum resident proteome (AID 1508629); conditions: cell viability counter-screen, 100 nM thapsigargin for final 4 h
# [23] = qHTS profiling of the MIPE4 collection as inhibitors of Plasmodium falciparum (3D7) proliferation (AID 743344; call rule not given here;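 further: scaled between DMSO vehicle wells and 0.29 µM artemisinin as full inhibition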); conditions: P. falciparum 3D7 in erythrocytes, SYBR Green DNA fluorescence, 72 h; at 28.5 µM (top of the series)
# Method in brief: as §1
# [24] = qHTS profiling of the MIPE4 collection as inhibitors of Plasmodium falciparum (DD2) proliferation (AID 743345; call rule not given here); conditions: P. falciparum Dd2 in erythrocytes, SYBR Green DNA, 72 h; at 28.5 µM (top of the series)
# Method in brief: as §1
# [25] = qHTS profiling of the MIPE4 collection as inhibitors of Plasmodium falciparum (DD2) proliferation (Rep 2) (AID 743346; call rule not given here); conditions: P. falciparum Dd2 in erythrocytes, SYBR Green DNA, 72 h; at 28.5 µM (top of the series)
# Method in brief: as §1
# [26] = qHTS profiling of the MIPE4 collection as inhibitors of Plasmodium falciparum (HB3) proliferation (AID 743347; call rule not given here;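 further: plate controls were DMSO vehicle wells for no effect and artemisinin wells for full effect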); conditions: P. falciparum HB3 in erythrocytes, SYBR Green DNA, 72 h; at 28.5 µM (top of the series)
# Method in brief: as §1
# [27] = molecular target: Flap endonuclease 1 (Homo sapiens) (UniProt P39748); experiment: qHTS Assay for the Inhibitors of FEN1: Confirmatory Assay for Cherry-picked Compounds (AID 720498); conditions: FEN1 flap cleavage, TAMRA/BHQ2 fluorogenic DNA substrate; further: potency means the concentration at half of the fitted maximal effect; nearly all actives have a fitted effect of over 60% in size
# Method in brief: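 Human FEN1 (10 nM reagent) was preincubated with compounds for 15 min at room temperature, then 50 nM final double-flap DNA substrate (5'-TAMRA flap, BHQ-2 quencher strand) was added. Fluorescence (ex 525/em 598 nm) was read at 0 and 15 min.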
# Chain of Dual specificity protein kinase CLK4 (Homo sapiens) (Q9HAZ1 whole entry, looked up): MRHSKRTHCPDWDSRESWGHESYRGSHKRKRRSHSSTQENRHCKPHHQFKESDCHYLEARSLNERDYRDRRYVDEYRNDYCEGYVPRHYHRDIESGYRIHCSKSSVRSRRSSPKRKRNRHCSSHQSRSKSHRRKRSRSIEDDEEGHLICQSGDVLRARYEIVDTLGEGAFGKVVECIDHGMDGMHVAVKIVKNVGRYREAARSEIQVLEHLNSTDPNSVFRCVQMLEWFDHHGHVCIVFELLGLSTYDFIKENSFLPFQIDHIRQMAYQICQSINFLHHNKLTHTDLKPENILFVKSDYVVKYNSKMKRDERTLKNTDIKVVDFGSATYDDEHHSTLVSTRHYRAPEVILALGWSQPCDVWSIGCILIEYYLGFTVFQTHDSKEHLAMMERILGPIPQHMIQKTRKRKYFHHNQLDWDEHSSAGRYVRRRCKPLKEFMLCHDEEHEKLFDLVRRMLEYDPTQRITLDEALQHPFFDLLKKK
# Chain of Calcium and integrin-binding protein 1 (Homo sapiens) (Q99828 whole entry, looked up): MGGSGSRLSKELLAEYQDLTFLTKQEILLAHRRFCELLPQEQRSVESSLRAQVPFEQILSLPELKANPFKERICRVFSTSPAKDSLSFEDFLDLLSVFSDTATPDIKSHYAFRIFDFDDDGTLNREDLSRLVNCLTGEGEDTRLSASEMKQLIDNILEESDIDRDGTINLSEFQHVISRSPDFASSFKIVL
# Chain of Glucocorticoid receptor (Homo sapiens) (P04150 whole entry, looked up, the tested form may be a part): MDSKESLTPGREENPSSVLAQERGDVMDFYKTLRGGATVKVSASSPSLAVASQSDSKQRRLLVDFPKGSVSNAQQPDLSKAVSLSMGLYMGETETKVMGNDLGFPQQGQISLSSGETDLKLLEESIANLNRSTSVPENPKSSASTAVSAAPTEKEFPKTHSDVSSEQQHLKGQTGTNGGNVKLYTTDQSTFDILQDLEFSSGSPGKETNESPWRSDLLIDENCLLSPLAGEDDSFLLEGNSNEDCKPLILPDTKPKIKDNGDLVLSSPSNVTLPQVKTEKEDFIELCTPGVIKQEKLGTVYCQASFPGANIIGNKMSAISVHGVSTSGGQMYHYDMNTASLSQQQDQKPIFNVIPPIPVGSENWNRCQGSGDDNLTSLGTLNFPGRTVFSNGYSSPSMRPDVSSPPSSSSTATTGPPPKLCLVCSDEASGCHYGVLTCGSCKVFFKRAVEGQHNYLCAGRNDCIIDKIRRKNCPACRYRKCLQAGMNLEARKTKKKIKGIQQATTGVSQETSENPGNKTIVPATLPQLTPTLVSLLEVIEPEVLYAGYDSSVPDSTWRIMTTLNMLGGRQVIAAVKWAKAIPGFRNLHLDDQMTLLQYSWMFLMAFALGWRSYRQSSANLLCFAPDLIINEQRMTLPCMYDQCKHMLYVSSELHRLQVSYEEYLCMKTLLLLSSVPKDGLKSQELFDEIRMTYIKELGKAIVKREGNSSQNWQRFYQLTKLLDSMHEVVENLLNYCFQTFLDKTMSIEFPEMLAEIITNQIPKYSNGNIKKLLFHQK
# Chain of Ubiquitin carboxyl-terminal hydrolase 1 (Homo sapiens) (O94782 whole entry, looked up): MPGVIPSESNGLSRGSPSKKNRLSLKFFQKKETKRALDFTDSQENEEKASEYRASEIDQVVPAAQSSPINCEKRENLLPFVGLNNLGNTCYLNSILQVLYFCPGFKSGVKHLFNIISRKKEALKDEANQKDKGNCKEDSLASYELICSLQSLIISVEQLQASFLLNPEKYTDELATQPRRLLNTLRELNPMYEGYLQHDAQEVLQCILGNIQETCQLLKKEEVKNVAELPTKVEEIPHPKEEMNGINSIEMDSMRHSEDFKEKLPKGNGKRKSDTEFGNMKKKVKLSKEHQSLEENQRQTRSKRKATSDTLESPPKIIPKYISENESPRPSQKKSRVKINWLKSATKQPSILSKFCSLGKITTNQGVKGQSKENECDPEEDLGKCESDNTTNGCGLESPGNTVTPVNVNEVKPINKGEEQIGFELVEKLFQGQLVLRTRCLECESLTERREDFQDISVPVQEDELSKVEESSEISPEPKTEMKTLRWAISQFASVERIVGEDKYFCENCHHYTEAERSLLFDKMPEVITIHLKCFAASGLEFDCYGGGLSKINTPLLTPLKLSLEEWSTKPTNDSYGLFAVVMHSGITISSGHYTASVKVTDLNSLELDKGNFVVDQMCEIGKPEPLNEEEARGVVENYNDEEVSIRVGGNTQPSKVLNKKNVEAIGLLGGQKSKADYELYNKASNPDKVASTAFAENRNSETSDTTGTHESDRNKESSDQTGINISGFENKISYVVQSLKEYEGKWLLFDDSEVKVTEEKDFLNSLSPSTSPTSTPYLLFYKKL
# Chain of Lysosomal acid glucosylceramidase (Homo sapiens) (P04062 whole entry, looked up): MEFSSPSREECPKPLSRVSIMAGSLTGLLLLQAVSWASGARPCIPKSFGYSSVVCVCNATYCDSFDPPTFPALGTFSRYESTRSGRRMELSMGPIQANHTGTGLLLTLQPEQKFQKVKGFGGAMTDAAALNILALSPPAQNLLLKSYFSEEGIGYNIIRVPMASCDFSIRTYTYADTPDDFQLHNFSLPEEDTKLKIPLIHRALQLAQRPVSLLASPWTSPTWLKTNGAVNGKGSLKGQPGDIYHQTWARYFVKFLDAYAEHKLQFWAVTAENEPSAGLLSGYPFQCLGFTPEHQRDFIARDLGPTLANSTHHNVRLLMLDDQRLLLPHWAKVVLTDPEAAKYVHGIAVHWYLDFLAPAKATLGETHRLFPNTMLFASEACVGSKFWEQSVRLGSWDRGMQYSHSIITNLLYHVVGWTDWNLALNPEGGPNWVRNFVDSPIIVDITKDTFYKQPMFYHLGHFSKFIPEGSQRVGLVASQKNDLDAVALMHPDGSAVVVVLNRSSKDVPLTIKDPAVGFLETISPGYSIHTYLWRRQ
# Chain of Cytochrome P450 3A4 (Homo sapiens) (P08684 whole entry, looked up): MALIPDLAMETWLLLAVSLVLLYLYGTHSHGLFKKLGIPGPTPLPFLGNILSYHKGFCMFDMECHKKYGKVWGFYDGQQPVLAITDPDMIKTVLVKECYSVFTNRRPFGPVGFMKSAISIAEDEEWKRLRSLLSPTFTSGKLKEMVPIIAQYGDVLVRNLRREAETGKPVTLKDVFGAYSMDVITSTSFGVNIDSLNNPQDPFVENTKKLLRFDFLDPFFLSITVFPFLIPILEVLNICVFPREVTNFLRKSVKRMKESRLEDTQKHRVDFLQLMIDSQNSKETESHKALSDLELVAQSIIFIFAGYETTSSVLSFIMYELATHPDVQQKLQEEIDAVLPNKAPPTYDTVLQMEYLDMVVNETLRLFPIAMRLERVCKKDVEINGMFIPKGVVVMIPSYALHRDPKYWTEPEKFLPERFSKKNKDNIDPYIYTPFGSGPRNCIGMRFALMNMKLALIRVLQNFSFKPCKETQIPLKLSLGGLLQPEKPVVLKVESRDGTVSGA
# Chain of Cytochrome P450 1A2 (Homo sapiens) (P05177 whole entry, looked up): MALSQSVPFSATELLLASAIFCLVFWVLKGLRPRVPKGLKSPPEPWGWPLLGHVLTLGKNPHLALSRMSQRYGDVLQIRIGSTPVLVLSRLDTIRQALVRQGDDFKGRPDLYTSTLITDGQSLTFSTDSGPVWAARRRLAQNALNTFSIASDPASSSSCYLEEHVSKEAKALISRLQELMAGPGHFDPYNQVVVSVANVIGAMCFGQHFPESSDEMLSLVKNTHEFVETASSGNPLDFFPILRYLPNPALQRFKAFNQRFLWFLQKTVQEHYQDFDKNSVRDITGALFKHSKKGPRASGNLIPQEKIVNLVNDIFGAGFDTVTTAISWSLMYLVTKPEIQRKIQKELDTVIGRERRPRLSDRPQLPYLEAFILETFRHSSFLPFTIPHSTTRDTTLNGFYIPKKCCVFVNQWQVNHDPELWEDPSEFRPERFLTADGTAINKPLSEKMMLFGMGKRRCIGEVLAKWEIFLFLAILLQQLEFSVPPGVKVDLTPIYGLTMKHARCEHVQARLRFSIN
# Chain of 3',5'-cyclic-AMP phosphodiesterase 4B (Homo sapiens) (Q07343 whole entry, looked up): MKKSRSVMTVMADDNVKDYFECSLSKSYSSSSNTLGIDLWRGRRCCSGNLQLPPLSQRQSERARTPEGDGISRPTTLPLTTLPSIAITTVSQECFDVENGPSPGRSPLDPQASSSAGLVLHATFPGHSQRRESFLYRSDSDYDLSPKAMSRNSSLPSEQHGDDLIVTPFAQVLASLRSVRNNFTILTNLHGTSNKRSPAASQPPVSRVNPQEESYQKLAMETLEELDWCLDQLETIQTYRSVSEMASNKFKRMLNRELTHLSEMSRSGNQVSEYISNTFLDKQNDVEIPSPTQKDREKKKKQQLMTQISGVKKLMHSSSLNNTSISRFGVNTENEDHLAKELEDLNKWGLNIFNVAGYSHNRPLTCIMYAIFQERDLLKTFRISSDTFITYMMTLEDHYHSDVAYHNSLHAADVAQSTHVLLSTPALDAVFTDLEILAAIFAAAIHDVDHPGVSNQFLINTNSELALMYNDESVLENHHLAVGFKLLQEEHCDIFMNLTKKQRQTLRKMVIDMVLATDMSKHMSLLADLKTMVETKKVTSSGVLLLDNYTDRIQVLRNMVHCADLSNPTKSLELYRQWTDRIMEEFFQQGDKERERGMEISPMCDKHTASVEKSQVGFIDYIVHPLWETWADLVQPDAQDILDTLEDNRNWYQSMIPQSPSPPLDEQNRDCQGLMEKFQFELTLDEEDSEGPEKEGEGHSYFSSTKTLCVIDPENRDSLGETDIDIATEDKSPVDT
# Chain of Flap endonuclease 1 (Homo sapiens) (P39748 whole entry, looked up): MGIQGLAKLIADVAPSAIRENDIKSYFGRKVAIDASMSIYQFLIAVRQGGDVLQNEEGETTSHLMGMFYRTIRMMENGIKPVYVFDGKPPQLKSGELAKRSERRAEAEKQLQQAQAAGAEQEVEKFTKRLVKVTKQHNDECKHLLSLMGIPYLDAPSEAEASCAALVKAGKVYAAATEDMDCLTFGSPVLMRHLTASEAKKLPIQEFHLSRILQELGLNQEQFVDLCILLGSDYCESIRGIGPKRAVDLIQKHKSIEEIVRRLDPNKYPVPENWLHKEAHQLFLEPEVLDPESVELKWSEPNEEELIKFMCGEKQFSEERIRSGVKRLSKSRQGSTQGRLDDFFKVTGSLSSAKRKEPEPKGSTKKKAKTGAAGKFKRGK
smiles,measurement,setting,value
O=C([C@H](Cc1ccc(O[S+](=O)([O-])c2cccnc2)cc1)N[S+](=O)([O-])c1cccc2cnccc12)N1CCN(c2ccccc2)CC1,remaining parasite growth % (stronger effect = lower value),[1],0.0541%
same,"activity, percent of control",[2],4.11%
same,"remaining proliferation (% of control), lower = more inhibition",[3],0.563%
same,Potency,[4],inactive
COc1ccc(-n2c(=O)c(-c3ccccc3)nc3cnc(N4CCN(C)CC4)nc32)cc1,Potency,[5],> 11.4 µM (inactive)
same,"activity change, negative = inhibition",[6],14.5% (inactive)
same,Potency,[7],20 µM (active)
same,"activity change, negative = inhibition",[8],5.17% (inactive)
same,"activity, negative = inhibition",[9],12.2% (inactive)
same,Potency,[10],> 9.22 µM (inactive)
same,Potency,[11],> 46 µM (inactive)
same,outcome,[12],inactive
same,Potency,[13],inactive
same,Potency,[14],inactive
same,"activity change, negative = inhibition",[15]; at 57.5 µM (top of the series),0.696% (inactive)
same,max response,[15]; measured here: cell count channel max response,22%
same,max response,[15]; measured here: lipid channel max response,20%
same,Potency,[16],inactive
same,Potency,[17],inactive
same,Potency,[18],inactive
same,Potency,[19],inactive
same,Potency,[20],inactive
same,Potency,[21],25.1 µM (active)
same,max response,[22],12.9% (inactive)
COc1c2c(c(C(=O)/C=C/C(C)=C/c3ccccc3)c3c1OCO3)CCN(C)C2,Potency,[20],inactive
N[C@@H](Cc1ccc(O[S+](=O)([O-])c2cccc3cnccc23)cc1)C(=O)N1CCN(c2ccccc2)CC1,remaining parasite growth % (stronger effect = lower value),[1],-0.448%
same,"activity, percent of control",[2],3.27%
same,"remaining proliferation (% of control), lower = more inhibition",[3],1.2%
same,Potency,[4],inactive
O=C(c1ccccc1)N1CCN(Cc2cccc(Oc3ccccc3)c2)CC1,Potency,[20],inactive
CC(C)(C)OC(=O)N[C@@H](Cc1ccc(OS(=O)(=O)c2cccc3cnccc23)cc1)C(=O)N1CCCN(C(=O)OC(C)(C)C)CC1,"parasite growth, % of DMSO control",[23],5.32%
same,"parasite growth remaining, % of DMSO control (lower = more inhibition)",[24],7.99%
same,"parasite growth, % of control (lower = inhibition)",[25],34.3%
same,"growth, % of control",[26],7.55%
same,Potency,[4],inactive
OC[C@H]1NC[C@H](O)[C@@H](O)[C@@H]1O,Potency,[20],inactive
same,Potency,[21],inactive
same,max response,[22],6.89% (inactive)
COc1ccc(-c2ccc3ncnc(NCc4cccs4)c3c2)cc1OC,Potency,[27],37.9 µM (active)
same,Potency,[4],inactive
O=C([C@H](Cc1ccc(O[S+](=O)([O-])c2cccc3cnccc23)cc1)N[S+](=O)([O-])c1cccc2cnccc12)N1CCN(Cc2ccccc2)CC1,"parasite growth, % of DMSO control",[23],4.76%
same,"parasite growth remaining, % of DMSO control (lower = more inhibition)",[24],6.64%
same,"parasite growth, % of control (lower = inhibition)",[25],19.3%
same,"growth, % of control",[26],5.19%
same,Potency,[4],inactive
COc1cc(CN2CCN(C(=O)c3ccc(-c4ccccc4)cc3)CC2)cc(OC)c1OC,Potency,[20],inactive
same,Potency,[21],inactive

# Reference: PubChem BioAssay (NCATS)
